Inconclusive results are not listed. Calls of active or inactive are those of the source. Rule for the calls, unless noted: active = hit-call score of the fitted dose curve at least 0.9, where 1 is the maximum; inconclusive = response in the unintended direction; inactive = score below 0.9.
Columns and labels:
[1] = ATG_TAL_CIS: Attagene CIS-FACTORIAL HepG2 Assay for human TAL Basal Promoter (AID 2282966; active = hit-call score of the fitted dose curve at least 0.9, where 1 is the maximum; inactive = score below 0.9;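 note: background control endpoint measuring basal TAL promoter reporter mRNA not a specific factor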); conditions: HepG2 Attagene cis-factorial TAL promoter reporter; actives raise or lower the signal
Method in brief: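 RT-PCR plus capillary electrophoresis quantifies reporter mRNA induction in transiently transfected HepG2 cells after 24 h chemical treatment. DMSO serves as negative control and baseline for bidirectional fitting.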

[2] = ATG_TGFb_CIS: Attagene CIS-FACTORIAL HepG2 Assay for human Transforming Growth Factor (TGF) (AID 2282967; active = hit-call score of the fitted dose curve at least 0.9, where 1 is the maximum; inactive = score below 0.9); conditions: HepG2 Attagene CIS TGFb reporter, mRNA transcription; actives raise or lower the signal
Method in brief: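 After a 24-hour incubation with compound, transfected HepG2 cells were lysed for RNA; reporter cDNA was amplified, fluorescently end-labeled and separated by CE. DMSO served as baseline for bidirectional fits.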

[3] = ATG_VDRE_CIS: Attagene CIS-FACTORIAL HepG2 Assay for human Vitamin D Receptor Element (VDRE) (AID 2282968; active = hit-call score of the fitted dose curve at least 0.9, where 1 is the maximum; inactive = score below 0.9); conditions: HepG2 VDRE cis-reporter transcription, actives raise or lower the signal
Method in brief: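 Reporter mRNA induction, quantified by capillary electrophoresis of fluorescently labelled RT-PCR products, was read 24 h after dosing HepG2 cells carrying transiently transfected cis-regulated reporter units; gain or loss relative to DMSO.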

[4] = ATG_GAL4_TRANS: Attagene TRANS-FACTORIAL HepG2 Assay for GAL4 (Internal Marker) (AID 2282976); conditions: HepG2 Attagene TRANS GAL4 internal marker reporter
Method in brief: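 In transfected human HepG2 liver cells dosed 24 h, GAL4 reporter mRNA serves as a baseline marker. Detection by RT-PCR with fluorescent capillary electrophoresis, activity fitted upward relative to DMSO.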

[5] = target: Glucocorticoid receptor (Homo sapiens) (UniProt P04150); assay: ATG_GR_TRANS: Attagene TRANS-FACTORIAL HepG2 Assay for human Glucocorticoid Receptor (GR) (AID 2282978); conditions: HepG2 Attagene TRANS GR reporter, mRNA transcription;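 note: activators score as hits since higher reporter transcript over DMSO is fitted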
Method in brief: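 Exogenous NR-GAL4 fusion activity was assessed through induced GAL4-UAS reporter transcripts in transfected human HepG2 cells, quantified after 24 h by RT-PCR and fluorescent capillary electrophoresis with DMSO as baseline.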

[6] = ATG_M_06_TRANS: Attagene TRANS-FACTORIAL HepG2 Assay for M06 Transcription Factor (Internal Marker) (AID 2282983); conditions: HepG2 Attagene TRANS M06 internal marker reporter;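 note: reporter transcript level by RT-PCR then capillary electrophoresis fluorescence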
Method in brief: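 Cells: HepG2, transient multi-reporter transfection. Exposure: 24 h. Detection: RT-PCR, 6-FAM labelling, HpaI digestion (2 h, 37 °C), capillary electrophoresis. Baseline: DMSO.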

[7] = ATG_M_32_TRANS: Attagene TRANS-FACTORIAL HepG2 Assay for M32 Transcription Factor (Internal Marker) (AID 2282984); conditions: HepG2 Attagene TRANS M32 internal marker reporter;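 note: transcript level of a background control reporter unit measured by RT-PCR and capillary electrophoresis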
Method in brief: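 Measures reporter mRNA induction in human HepG2 liver cells after 24 h chemical treatment. Transcripts from transiently transfected GAL4-UAS reporter units are amplified, fluorescently labelled and sized by capillary electrophoresis; gain of signal relative to DMSO.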

[8] = target: Transcriptional activator Myb (Homo sapiens) (UniProt P10242); assay: ATG_Myb_CIS: Attagene CIS-FACTORIAL HepG2 Assay for human Myeloblastosis (Myb) Proto-Oncogene Transcription Factor (AID 2282986; active = hit-call score of the fitted dose curve at least 0.9, where 1 is the maximum; inactive = score below 0.9); conditions: HepG2 Attagene CIS-FACTORIAL Myb reporter transcription; actives raise or lower the signal
Method in brief: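 In this HepG2 transient-transfection format, cis-regulated reporter mRNA is quantified 24 h post-dosing by RT-PCR with capillary electrophoresis, fitted bidirectionally to DMSO baseline.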

[9] = target: Nuclear respiratory factor 1 (Homo sapiens) (UniProt Q16656); assay: ATG_NRF1_CIS: Attagene CIS-FACTORIAL HepG2 Assay for human Nuclear Respiratory Factor 1 (NRF1) Orphan Gene (AID 2282987; active = hit-call score of the fitted dose curve at least 0.9, where 1 is the maximum; inactive = score below 0.9); conditions: HepG2 NRF1 cis-element reporter, Attagene multiplex; actives raise or lower the signal
Method in brief: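 Using DMSO as baseline, gain- or loss-of-signal was fitted for reporter mRNA levels in HepG2 cells transiently transfected with cis-regulated reporter units. Samples were taken 24 h after dosing and read by RT-PCR with capillary electrophoresis.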

[10] = target: Nuclear receptor subfamily 1 group I member 3 (Homo sapiens) (UniProt Q14994); assay: ATG_CAR_TRANS: Attagene TRANS-FACTORIAL HepG2 Assay for human Constitutive Androstane Receptor (CAR) (AID 2282969); conditions: HepG2 Attagene TRANS-FACTORIAL CAR reporter;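 note: activators raise reporter mRNA above DMSO so AC50 marks induction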
Method in brief: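 Readout is reporter mRNA induction, quantified by fluorescent primer extension and capillary electrophoresis after RT-PCR. Cells were HepG2 transiently carrying chimeric NR-Gal4 constructs with GAL4-UAS reporters, treated for 24 h; activity scored upward from DMSO.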

[11] = target: Estrogen receptor (Homo sapiens) (UniProt P03372); assay: ATG_ERa_TRANS: Attagene TRANS-FACTORIAL HepG2 Assay for human Estrogen Receptor alpha (ERa) (AID 2282970); conditions: HepG2 Attagene TRANS ERa GAL4 reporter, mRNA
Method in brief: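 Cells: HepG2, transiently transfected. Construct: GAL4-UAS reporter units regulated by exogenous NR-Gal4 chimeras. Time: 24 h. Detection: reporter mRNA by RT-PCR, capillary electrophoresis, fluorescence. Baseline: DMSO, upward fitting.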

[12] = target: X-box-binding protein 1 (Homo sapiens) (UniProt P17861); assay: ATG_Xbp1_CIS: Attagene CIS-FACTORIAL HepG2 Assay for human X-box Binding Protein 1 (XBP1) (AID 2282972; active = hit-call score of the fitted dose curve at least 0.9, where 1 is the maximum; inactive = score below 0.9); conditions: HepG2 XBP1 cis-element reporter, Attagene multiplex; actives raise or lower the signal
Method in brief: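 After a 24-hour chemical exposure of HepG2 cells carrying cis-regulated reporters, reporter mRNA levels are assessed. Quantification uses RT-PCR, 6-FAM labelling and capillary electrophoresis. Gain- or loss-of-signal is fitted against DMSO.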

[13] = target: Nuclear receptor subfamily 4 group A member 2 (Homo sapiens) (UniProt P43354); assay: ATG_NURR1_TRANS: Attagene TRANS-FACTORIAL HepG2 Assay for human Nuclear Receptor Related Protein 1 (NURR1) (AID 2282985); conditions: HepG2 Attagene TRANS reporter, mRNA readout
Method in brief: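 Transient transfection of HepG2, human liver cells, with multiple GAL4-UAS reporter transcription units. Cells dosed 24 h, RNA isolated, reverse-transcribed, PCR-amplified, FAM-labelled, HpaI-digested, sized by capillary electrophoresis. DMSO served as negative control.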

[14] = target: Oxysterols receptor LXR-alpha (Homo sapiens) (UniProt Q13133); assay: ATG_LXRa_TRANS: Attagene TRANS-FACTORIAL HepG2 Assay for human Liver X Receptor alpha (LXRa) (AID 2282980); conditions: HepG2 Attagene TRANS reporter, LXRa transactivation
Method in brief: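 Chemical-induced reporter mRNA measured by RT-PCR with fluorescent labelling and capillary electrophoresis after 24 h dosing of transiently transfected HepG2 cells expressing exogenous NR-Gal4 chimeras; increases scored against DMSO baseline.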

[15] = target: Oxysterols receptor LXR-beta (Homo sapiens) (UniProt P55055); assay: ATG_LXRb_TRANS: Attagene TRANS-FACTORIAL HepG2 Assay for human Liver X Receptor beta (LXRb) (AID 2282981); conditions: HepG2 Attagene TRANS GAL4-LXRb reporter, mRNA
Method in brief: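 Transient transfection HepG2 (multiplexed RTUs, GAL4-UAS); NR-Gal4 chimera; 24 h exposure; RNA → RT-PCR → 6-FAM primer extension → HpaI → CE; increase vs DMSO.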

[16] = target: Hepatocyte nuclear factor 4-alpha (Homo sapiens) (UniProt P41235); assay: ATG_HNF4a_TRANS: Attagene TRANS-FACTORIAL HepG2 Assay for human Hepatocyte Nuclear Factor 4 alpha (HNF4a) (AID 2282982); conditions: HepG2 HNF4a transactivation reporter, mRNA readout
Method in brief: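 Readout is fluorescent reporter-transcript fragments resolved by capillary electrophoresis after RT-PCR from HepG2 cells dosed for 24 h. Cells carried transfected GAL4-UAS reporter constructs measuring exogenous NR-GAL4 chimera activity; DMSO served as baseline.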

[17] = target: Estrogen-related receptor gamma (Homo sapiens) (UniProt P62508); assay: ATG_ERRg_TRANS: Attagene TRANS-FACTORIAL HepG2 Assay for human Estrogen-Related Receptor gamma (ERRg) (AID 2282977); conditions: HepG2 Attagene TRANS reporter, ERRg transactivation;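 note: hits increase reporter signal over DMSO so potencies reflect activators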
Method in brief: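 Transfect HepG2 with multiple GAL4-UAS reporter transcription units; dose chemicals 24 h; isolate RNA, reverse-transcribe with oligo(dT), PCR-amplify, label with 6-FAM, digest with HpaI; size fragments by capillary electrophoresis. DMSO serves as negative control.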

[18] = target: Bile acid receptor (Homo sapiens) (UniProt Q96RI1); assay: ATG_FXR_TRANS: Attagene TRANS-FACTORIAL HepG2 Assay for Farnesoid X Receptor (FXR) (AID 2282979); conditions: HepG2 Attagene TRANS FXR-GAL4 reporter transcription;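 note: hits raise reporter mRNA above DMSO so AC50 marks FXR activation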
Method in brief: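 Reporter transcripts from transfected HepG2 cells were measured 24 h after dosing, using RT-PCR with capillary electrophoresis of 6-FAM-labelled fragments. The read-out reflects activity of exogenous FXR-Gal4 chimera on GAL4-UAS units, with induction relative to DMSO.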

[19] = ATG_M_19_TRANS: Attagene TRANS-FACTORIAL HepG2 Assay for M19 Transcription Factor (Internal Marker) (AID 2282974); conditions: HepG2 Attagene TRANS-FACTORIAL M19 internal marker reporter
Method in brief: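 Using RT-PCR and capillary electrophoresis, reporter mRNA from transiently transfected human HepG2 cells was quantified following 24 h exposure; activity was fitted in the positive direction against DMSO.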

Measured: AC50

Chain of Oxysterols receptor LXR-alpha (Homo sapiens) (Q13133 whole entry, looked up, the tested form may be a part): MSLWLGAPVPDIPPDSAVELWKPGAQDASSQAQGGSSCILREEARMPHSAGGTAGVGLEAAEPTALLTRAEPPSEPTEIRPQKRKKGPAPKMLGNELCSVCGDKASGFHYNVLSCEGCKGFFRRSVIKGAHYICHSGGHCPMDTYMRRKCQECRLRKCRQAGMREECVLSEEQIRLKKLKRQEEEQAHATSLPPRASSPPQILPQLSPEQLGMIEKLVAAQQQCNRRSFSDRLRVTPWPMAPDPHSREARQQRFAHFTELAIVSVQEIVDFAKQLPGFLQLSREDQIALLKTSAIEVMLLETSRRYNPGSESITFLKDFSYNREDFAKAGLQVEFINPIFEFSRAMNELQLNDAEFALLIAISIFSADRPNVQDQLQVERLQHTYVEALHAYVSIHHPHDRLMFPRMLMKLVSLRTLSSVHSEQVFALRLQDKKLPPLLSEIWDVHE
Chain of X-box-binding protein 1 (Homo sapiens) (P17861 whole entry, looked up): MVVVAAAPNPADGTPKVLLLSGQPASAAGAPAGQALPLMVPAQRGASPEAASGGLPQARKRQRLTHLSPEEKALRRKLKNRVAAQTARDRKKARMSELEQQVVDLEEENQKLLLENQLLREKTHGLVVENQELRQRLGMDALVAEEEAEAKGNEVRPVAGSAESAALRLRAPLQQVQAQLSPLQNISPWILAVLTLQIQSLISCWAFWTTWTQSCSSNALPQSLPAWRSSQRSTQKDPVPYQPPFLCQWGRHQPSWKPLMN
Chain of Estrogen receptor (Homo sapiens) (P03372 whole entry, looked up, the tested form may be a part): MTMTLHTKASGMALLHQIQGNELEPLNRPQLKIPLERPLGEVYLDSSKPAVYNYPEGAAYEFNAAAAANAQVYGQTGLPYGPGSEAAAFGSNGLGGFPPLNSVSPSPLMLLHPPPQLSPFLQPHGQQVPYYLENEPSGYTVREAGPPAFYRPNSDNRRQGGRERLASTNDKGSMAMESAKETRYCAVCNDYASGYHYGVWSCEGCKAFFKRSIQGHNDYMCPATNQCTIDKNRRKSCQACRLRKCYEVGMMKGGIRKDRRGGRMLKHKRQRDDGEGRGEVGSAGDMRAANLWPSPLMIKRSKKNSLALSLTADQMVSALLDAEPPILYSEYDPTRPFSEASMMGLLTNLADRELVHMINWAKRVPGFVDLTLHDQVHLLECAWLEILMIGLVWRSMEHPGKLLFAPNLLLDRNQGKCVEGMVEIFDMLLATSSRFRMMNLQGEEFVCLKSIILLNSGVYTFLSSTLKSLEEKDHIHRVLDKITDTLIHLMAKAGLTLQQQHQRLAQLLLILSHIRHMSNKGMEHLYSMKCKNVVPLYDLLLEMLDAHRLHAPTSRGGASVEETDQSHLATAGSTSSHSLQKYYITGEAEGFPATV
Chain of Nuclear receptor subfamily 4 group A member 2 (Homo sapiens) (P43354 whole entry, looked up, the tested form may be a part): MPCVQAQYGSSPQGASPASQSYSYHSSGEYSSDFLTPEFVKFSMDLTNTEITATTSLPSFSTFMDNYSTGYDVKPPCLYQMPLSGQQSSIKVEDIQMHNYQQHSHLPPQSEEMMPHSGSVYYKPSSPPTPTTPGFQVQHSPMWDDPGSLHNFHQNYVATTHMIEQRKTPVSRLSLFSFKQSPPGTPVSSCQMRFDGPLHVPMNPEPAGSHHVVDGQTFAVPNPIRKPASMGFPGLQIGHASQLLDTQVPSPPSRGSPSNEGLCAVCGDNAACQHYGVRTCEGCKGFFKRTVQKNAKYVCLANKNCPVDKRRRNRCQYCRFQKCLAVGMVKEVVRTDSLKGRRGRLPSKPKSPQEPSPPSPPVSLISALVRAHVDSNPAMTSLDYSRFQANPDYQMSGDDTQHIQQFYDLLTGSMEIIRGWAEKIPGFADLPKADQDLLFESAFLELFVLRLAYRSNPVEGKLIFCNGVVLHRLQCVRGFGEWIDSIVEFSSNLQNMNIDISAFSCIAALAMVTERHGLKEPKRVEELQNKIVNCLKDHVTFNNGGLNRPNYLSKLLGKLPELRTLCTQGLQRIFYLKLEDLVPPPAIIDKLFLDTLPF
Chain of Oxysterols receptor LXR-beta (Homo sapiens) (P55055 whole entry, looked up, the tested form may be a part): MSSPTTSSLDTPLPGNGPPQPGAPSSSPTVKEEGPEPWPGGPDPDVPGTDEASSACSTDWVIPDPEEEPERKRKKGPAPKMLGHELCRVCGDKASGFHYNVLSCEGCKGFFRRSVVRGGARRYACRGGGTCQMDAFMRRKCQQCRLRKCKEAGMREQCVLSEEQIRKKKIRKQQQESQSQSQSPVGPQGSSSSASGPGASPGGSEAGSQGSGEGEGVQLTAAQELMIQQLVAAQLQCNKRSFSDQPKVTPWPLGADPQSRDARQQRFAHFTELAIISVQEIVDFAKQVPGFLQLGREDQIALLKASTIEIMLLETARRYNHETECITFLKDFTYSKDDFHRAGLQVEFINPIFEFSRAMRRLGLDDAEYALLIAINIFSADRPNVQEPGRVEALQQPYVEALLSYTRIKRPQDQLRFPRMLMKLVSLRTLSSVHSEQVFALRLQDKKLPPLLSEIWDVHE
Chain of Nuclear respiratory factor 1 (Homo sapiens) (Q16656 whole entry, looked up): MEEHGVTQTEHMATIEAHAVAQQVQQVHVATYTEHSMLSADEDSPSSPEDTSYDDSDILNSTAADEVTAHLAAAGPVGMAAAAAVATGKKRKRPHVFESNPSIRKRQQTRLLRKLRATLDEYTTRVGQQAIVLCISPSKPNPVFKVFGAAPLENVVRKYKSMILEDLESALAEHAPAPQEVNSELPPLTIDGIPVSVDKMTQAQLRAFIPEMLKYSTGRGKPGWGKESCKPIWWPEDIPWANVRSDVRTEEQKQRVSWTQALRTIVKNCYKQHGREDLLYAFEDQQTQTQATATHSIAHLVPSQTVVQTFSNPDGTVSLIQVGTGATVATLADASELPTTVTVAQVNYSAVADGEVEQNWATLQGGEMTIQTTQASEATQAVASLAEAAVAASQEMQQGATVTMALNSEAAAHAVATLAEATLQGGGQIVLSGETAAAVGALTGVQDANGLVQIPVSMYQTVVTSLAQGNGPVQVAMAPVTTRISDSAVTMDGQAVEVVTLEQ
Chain of Glucocorticoid receptor (Homo sapiens) (P04150 whole entry, looked up, the tested form may be a part): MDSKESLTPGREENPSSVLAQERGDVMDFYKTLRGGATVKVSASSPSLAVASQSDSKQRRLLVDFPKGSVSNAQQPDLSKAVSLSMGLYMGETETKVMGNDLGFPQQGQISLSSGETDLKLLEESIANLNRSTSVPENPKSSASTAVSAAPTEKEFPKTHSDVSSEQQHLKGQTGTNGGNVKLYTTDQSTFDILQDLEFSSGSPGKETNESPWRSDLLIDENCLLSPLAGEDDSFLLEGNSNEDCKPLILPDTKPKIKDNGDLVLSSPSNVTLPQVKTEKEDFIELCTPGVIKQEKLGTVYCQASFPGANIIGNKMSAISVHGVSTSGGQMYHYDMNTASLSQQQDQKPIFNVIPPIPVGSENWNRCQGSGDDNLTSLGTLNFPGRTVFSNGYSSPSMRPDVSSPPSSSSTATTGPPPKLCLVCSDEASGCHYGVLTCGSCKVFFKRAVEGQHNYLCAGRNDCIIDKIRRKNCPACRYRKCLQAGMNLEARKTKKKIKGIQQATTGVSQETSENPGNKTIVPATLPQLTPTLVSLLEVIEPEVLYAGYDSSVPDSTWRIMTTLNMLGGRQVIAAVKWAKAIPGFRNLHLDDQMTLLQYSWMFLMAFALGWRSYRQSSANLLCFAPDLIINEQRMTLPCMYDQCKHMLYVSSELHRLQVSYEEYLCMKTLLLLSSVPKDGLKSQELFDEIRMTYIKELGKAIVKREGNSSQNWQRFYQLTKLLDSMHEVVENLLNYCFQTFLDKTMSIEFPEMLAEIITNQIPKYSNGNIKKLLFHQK
Chain of Hepatocyte nuclear factor 4-alpha (Homo sapiens) (P41235 whole entry, looked up, the tested form may be a part): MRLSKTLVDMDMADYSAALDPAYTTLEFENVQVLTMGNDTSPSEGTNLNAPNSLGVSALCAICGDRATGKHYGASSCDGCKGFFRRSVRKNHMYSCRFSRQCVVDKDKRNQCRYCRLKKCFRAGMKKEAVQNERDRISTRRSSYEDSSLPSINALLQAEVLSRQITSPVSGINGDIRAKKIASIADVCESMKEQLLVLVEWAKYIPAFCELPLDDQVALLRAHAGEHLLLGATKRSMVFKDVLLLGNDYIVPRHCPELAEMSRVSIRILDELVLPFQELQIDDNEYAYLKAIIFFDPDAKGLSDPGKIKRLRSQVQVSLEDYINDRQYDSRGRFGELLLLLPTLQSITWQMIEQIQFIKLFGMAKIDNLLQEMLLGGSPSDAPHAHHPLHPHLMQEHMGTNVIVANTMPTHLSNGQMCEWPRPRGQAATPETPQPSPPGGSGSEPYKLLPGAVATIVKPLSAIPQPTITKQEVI
Chain of Bile acid receptor (Homo sapiens) (Q96RI1 whole entry, looked up, the tested form may be a part): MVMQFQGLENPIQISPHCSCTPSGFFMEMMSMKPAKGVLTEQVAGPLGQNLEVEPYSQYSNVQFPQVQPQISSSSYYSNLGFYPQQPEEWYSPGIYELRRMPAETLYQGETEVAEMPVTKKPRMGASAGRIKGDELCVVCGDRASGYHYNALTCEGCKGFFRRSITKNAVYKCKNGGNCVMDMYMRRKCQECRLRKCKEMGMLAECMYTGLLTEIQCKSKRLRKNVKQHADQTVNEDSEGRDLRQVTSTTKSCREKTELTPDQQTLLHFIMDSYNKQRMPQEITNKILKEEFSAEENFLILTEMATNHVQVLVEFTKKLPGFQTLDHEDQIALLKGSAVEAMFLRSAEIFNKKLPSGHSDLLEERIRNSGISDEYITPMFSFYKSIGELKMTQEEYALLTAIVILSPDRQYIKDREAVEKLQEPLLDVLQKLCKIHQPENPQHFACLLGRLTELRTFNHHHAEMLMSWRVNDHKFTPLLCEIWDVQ
Chain of Nuclear receptor subfamily 1 group I member 3 (Homo sapiens) (Q14994 whole entry, looked up, the tested form may be a part): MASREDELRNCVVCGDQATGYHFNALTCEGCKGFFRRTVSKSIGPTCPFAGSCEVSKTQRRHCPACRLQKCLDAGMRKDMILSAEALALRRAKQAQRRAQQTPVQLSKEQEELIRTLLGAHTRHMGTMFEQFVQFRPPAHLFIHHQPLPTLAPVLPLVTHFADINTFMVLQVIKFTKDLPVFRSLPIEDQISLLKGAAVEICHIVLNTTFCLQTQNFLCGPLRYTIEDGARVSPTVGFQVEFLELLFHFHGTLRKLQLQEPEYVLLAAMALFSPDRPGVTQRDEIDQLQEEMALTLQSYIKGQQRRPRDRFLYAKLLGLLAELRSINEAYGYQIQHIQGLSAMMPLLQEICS

S=C(S)NCCNC(=S)S
inactive: [1] | [2] | [3] | [4] | [5] | [6] | [7] | [8] | [9]

CC(C)Oc1ccccc1O
inactive: [1] | [2] | [10] | [11] | [12] | [4] | [6] | [7] | [13] | [8] | [9]

Cc1ccc(C(=O)c2cc(O)c(O)c([N+](=O)[O-])c2)cc1
active: [5] 144 µM
inactive: [1] | [2] | [3] | [14] | [15] | [16] | [6] | [7] | [8] | [9]

O=C(O)CCCCC1CCSS1 (stereo not given)
inactive: [1] | [2] | [3] | [12] | [5] | [15] | [16] | [6] | [8] | [9]

O=C(Nc1ccccc1)c1cc([N+](=O)[O-])ccc1Cl
inactive: [1] | [2] | [10] | [17] | [5] | [18] | [14] | [15] | [6] | [7] | [13] | [8] | [9]
active: [11] 5.47 µM | [12] 4.35 µM

Clc1nc(C(Cl)(Cl)Cl)c(Cl)c(Cl)c1Cl
active: [1] 57.2 µM | [2] 62.2 µM
inactive: [10] | [11] | [12] | [19] | [16] | [6] | [7] | [8] | [9]

CC1(C)CCC(C)(C)c2cc(C(=O)Nc3ccc(C(=O)O)cc3)ccc21
inactive: [1] | [2] | [12] | [5] | [15] | [6] | [7] | [8]
active: [3] 27.8 µM | [18] 13 µM | [9] 93.6 µM

NCCCN1CCOCC1
inactive: [1] | [2] | [3] | [15] | [6] | [13] | [8] | [9]

CSc1nnc(C(C)(C)C)c(=O)[nH]1
inactive: [1] | [2] | [3] | [19] | [4] | [5] | [18] | [16] | [7] | [8] | [9]

CN(C)C(=N)N=C(N)N
inactive: [1] | [2] | [10] | [12] | [19] | [4] | [6] | [7] | [8]

Cc1ccc(C(=O)O)o1
inactive: [1] | [2] | [3] | [12] | [14] | [15] | [16] | [6] | [7] | [13] | [8] | [9]

O=C=NC1CCC(CC2CCC(N=C=O)CC2)CC1 (stereo not given)
active: [1] 26.8 µM | [2] 59.2 µM | [3] 37.5 µM
inactive: [5] | [6] | [8] | [9]

CCOc1ccccc1OCC
inactive: [1] | [2] | [3] | [16] | [6] | [13] | [8] | [9]

C=C(C)C(=O)O
inactive: [1] | [2] | [3] | [19] | [4] | [5] | [14] | [15] | [7] | [13] | [8] | [9]

— PubChem BioAssay (EPA / NIEHS)
